Rows were chosen to be rich in hits. Some 2.6% of all compounds tested hit in one or more screens of this group.
Cruzain inh noDet – blocks cruzain activity in detergent-free assay; 200,000 compounds, 2.3% hits; Potency, µM, inactives show max response, negative = inhibition, actives largely listed as inhibitors; purified cruzain, Z-FR-AMC fluorescence, no detergent; AID 1476; P25779;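 further: plate controls were enzyme without inhibitor for no effect and buffer without enzyme for full effect; nearly all actives have a fitted effect of over 40% in size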
Target sequence (P25779 123-467 limits assumed): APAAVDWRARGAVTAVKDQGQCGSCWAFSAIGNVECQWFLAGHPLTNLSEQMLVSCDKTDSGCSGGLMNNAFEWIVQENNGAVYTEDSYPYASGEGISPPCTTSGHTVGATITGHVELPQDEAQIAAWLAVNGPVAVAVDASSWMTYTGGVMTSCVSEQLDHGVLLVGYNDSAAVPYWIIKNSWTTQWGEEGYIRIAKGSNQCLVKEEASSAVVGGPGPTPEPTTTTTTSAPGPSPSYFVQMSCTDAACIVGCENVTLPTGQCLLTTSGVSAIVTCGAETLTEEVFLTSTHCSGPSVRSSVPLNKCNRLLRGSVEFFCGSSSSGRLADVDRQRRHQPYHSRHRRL
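Detergent-free condition (0.00005% Triton X-100) in acetate buffer pH 5.5 with DTT. 1.5 nM enzyme and compound were pre-mixed 15 min, then 2 uM Z-FR-AMC substrate added; reaction progress from fluorescence change between first and third reads (60 s).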
Cruzain Triton – cruzain (T. cruzi) inhibition with detergent; P25779; purified cruzain, Z-FR-AMC fluorescence, 0.01% Triton; Potency, µM, inactives show max response, negative = inhibition, most hits filed as inhibitors; 200,000 compounds, 0.43% hits;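 further: plate controls were neutral wells for no effect and buffer without enzyme for full effect; nearly all actives have a fitted effect of over 40% in size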
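Z-FR-AMC hydrolysis (2 uM substrate) by cruzain (1.5 nM) monitored kinetically at ex 360/em 450 nm after 15 min room-temperature compound exposure; 0.01% Triton X-100, pH 5.5, 5 mM DTT.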
* hit, by the source's call; ? = inconclusive; · = no result shown. The call rests on the fitted dose curve; in most records, active means well fitted curve in the direction sought with a large enough effect; inconclusive means small, poorly fitted or top-dose-only effect, or another doubt; inactive means no such curve, though single readings can be large; an effect the other way counts as inactive or inconclusive. Potency means the concentration at half of the fitted maximal effect.

SMILES | Cruzain inh noDet | Cruzain Triton
CCc1ccc(C2c3c(-c4cc(C)ccc4O)n[nH]c3C(=O)N2Cc2cccnc2)cc1 (stereo unspecified) | -14% | -17%
O=c1c(/C=N/Nc2ccccc2)c(Sc2nnnn2-c2ccccc2)nc2ccccn12 | 16µM* | -6%
NCCSCCC(=O)O | -3% | 5%
COc1ccc(OC)c(/C=N/NC(=O)Cc2nc3ccccc3[nH]2)c1 | ? | 22µM*
CCOc1ccc(Nc2sc(C(=O)c3cccc(OC)c3)c(N)c2S(=O)(=O)c2ccccc2)cc1 | 13µM* | -2%
CCCCCCN(C(=O)CCCCCN1C(=O)NC(c2ccc(-c3ccccc3)cc2)C(C(=O)OCc2ccccc2)=C1C)C(C(=O)NCCCC)c1ccc(-c2ccccc2)cc1 (stereo unspecified) | ? | -1%
CCCCCCCCCCCCCCC[C@@H](O)[C@H](CO)NC(C)=O | -6% | 0%
Cc1ccc(N2C(=O)C3C(C2=O)C(C(=O)c2ccc(Cl)cc2)N2CCCC32)cc1 (stereo unspecified) | -4% | -12%
O=c1cc(-c2cccc(-c3ccc(C(F)(F)F)cc3)c2)c2cc3c(cc2o1)OCO3 | ? | 3%
COc1ccc2c(c1)C(c1ccccc1C)CC(=O)O2 (stereo unspecified) | -3% | 1%
Oc1ccc2ccccc2c1C1Nc2cccc3cccc(c23)N1 | ? | -7%
COc1cc(NS(=O)(=O)c2ccc(NS(=O)(=O)c3ccccc3)cc2)nc(OC)n1 | -3% | -2%
COc1ccc(-n2c(Cc3cccn3C)nnc2SCC(=O)Nc2nc(C)cs2)cc1 | -6% | 0%
Nc1c(-c2cccs2)cnn1-c1nc(-c2ccc(Cl)cc2Cl)cs1 | 25µM* | 0%
O=C(CN1c2ccccc2Sc2ccccc21)NNC(=S)Nc1ccc(Cl)cc1Cl | 10µM* | 8%
COc1ccc(NC(=O)C2CCN(C(=O)c3sc4nc[nH]c(=O)c4c3C)CC2)cc1Cl | -4% | -2%
Cc1csc(NC(=O)c2cc3c(s2)CCC3)n1 | -8% | -11%
Cc1ccc(CNC(=O)Cn2c(=O)n(-c3ccc(C)cc3)c(=O)c3c2c2cc(C)ccc2n3C)cc1 | 10% | 3%
CCCCCn1c(CCNC(=O)c2cccc(C)c2)nc2ccccc21 | 6% | 13µM*
CN(C)c1ccc(-c2nc(-c3ccncc3)no2)cc1[N+](=O)[O-] | -6% | -2%
O=C(O)CC12C[C@H]3C[C@@H](CC(O)(C3)C1)C2 | 2% | 5%
CCNc1ncc2nc(-c3ccc(F)cc3)c(=O)n(Cc3ccc(F)cc3)c2n1 | 10% | -2%
Oc1cc(Cl)cc(Cl)c1 | -9% | -2%
CN(C)c1ccc([C@@H]2[C@@H]([N+](=O)[O-])[C@H]3C=Cc4ccccc4N3[C@H]2C(=O)c2ccc(Cl)cc2)cc1 | 7.9µM* | -5%
O=[N+]([O-])c1cccc(/C([O-])=C(/C(=S)Nc2ccccc2)[n+]2ccccc2)c1 | 25µM* | -22%
SMILES | Cruzain inh noDet | Cruzain Triton
CN(C)c1ncc2nc(-c3ccc(F)cc3)c(=O)n(C)c2n1 | 0% | -2%
Cc1nc(C(=O)Nc2cc(Cl)ccc2Cl)nn1-c1cc(OC(C)C)c(Cl)cc1Cl | 25µM* | 4%
Cc1cccc(NC(=S)NNC(=O)COc2ccc(Cl)cc2Cl)c1 | ? | 0%
CCCCC(=O)Nc1nc(C)c(-c2csc(Nc3cc(OC)ccc3OC)n2)s1 | ? | -2%
CCOC(=O)c1cc(-c2ccccc2)n(CCC(=O)NCCc2ccc(C)cc2)c1C | -4% | -1%
CCC1=Nc2cc(C(=O)NCc3ccccc3Cl)ccc2Sc2ccc(C)cc21 | ? | -3%
Cc1ccc(O)c(NC(=O)c2cc3nc4c(c(C(F)(F)F)n3n2)CCc2ccccc2-4)c1 | 10µM* | -2%
Cc1cnc(CNc2cc(-c3ccccc3C)ncn2)cn1 | 2% | 3%
Cc1ccc(NC(=O)c2ccc(OC(=O)c3cc4ccccc4o3)cc2)cc1 | 7.9µM* | -2%
O=C(NCCc1nc2ccccc2n1Cc1ccc(Cl)cc1)c1ccccc1 | 17% | 6.3µM*
CCN(CC)C(=O)c1sc(NC(=O)C2c3ccccc3Oc3ccccc32)c(C(=O)OC(C)C)c1C | -7% | -1%
CN(C)S(=O)(=O)c1ccc(C(=O)Nc2ccc(-n3nncc3-c3ccccc3)cc2)cc1 | -16% | 0%
CCCCOc1ccc(CNC(=O)NS(=O)(=O)c2ccc(OCC(C)C)cc2)cc1 | 7.9µM* | 7%
CC[n+]1c(/C=C/C=C/N(C(C)=O)c2ccccc2)sc2ccccc21 | 20µM* | -4%
COC(=O)c1c(NC(=O)COc2ccc(Cl)cc2)sc(C)c1C | -4% | -3%
N#CC1=C(N)Oc2n[nH]c(-c3cccs3)c2C1c1ccoc1 (stereo unspecified) | -7% | -4%
